# From PubChem BioAssay (NCATS)
# “And” between values parts separate entries of the source, which are not always exact repeats. Equal entries are not always repeated. Results filed as inconclusive are left out. A call without a number means that no potency is given here. The source made the active and inactive calls. Unless noted, calls follow the shape of the dose curve; as a rule, active = well fitted curve in the direction sought with a large enough effect; inconclusive = small, poorly fitted or top-dose-only effect, or another doubt; inactive = no such curve, though single readings can be large; an effect the other way counts as inactive or inconclusive.
# How the values were obtained:
# [1] = Primary qHTS for small molecule stabilizers of the endoplasmic reticulum resident proteome: Secreted ER Calcium Modulated Protein (SERCaMP) assay (AID 1508630)
# In short: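 GLuc-SERCaMP-expressing SH-SY5Y cells, pretreated 16 h with compound, are challenged with thapsigargin to empty ER calcium stores; after 4 h, coelenterazine is added directly to the medium and luminescence is imaged.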
# [2] = A High-Content qHTS Against Drug Library for the Identification of Small Molecules that Inhibit DYT1 Early Onset Primary Dystonia-Associated Cell Pathology (AID 1645839; calls by dose curve; also: series mostly up to about 46 µM)
# Description: Nicole Calakos M.D., Ph.D.
# Duke University School of Medicine, Durham, NC
# In DYT1 dystonia due to delGAG in the TOR1A gene, there is a robust and widely replicated finding of TorsinA protein mislocalization caused when the mutant protein is in excess of the wildtype protein (1-7). Stable HEK293 cell lines were created that replicate this phenomenon. Inducible expression of an EGFP-hu delE TorsinA encoding cDNA causes pronounced punctate cellular distribution. […] This phenotypic difference in EGFP-huTorsinA fusion protein distribution serves as an indicator of cell pathology. […] RNAi screen results with the assay were validated in DYT1 patient cell phenotypes, intersected with a known dystonia gene, and led to discovery of new human genetic dystonia associations.
# The bioassay described herein is a high-content image screen with two readouts. The "%pathology" readout is the primary qHTS data channel, while the "cellcount" is the counterscreen qHTS channel. Desired active compounds are those that show inhibition in %pathology channel but no activity or minimal toxicity in cellcount readout.
# 1. Kustedjo, K., Bracey, M.H., and Cravatt, B.F. (2000). […] J. Biol. Chem. 275, 27933 - 27939.
# 2. Bragg, D.C., Kaufman, C.A., Kock, N., and Breakefield, X.O. (2004). Inhibition of N-linked glycosylation prevents inclusion formation by the dystonia-related mutant form of torsinA. Mol. Cell. Neurosci. 27, 417 - 426.
# 3. Gonzalez-Alegre, P., and Paulson, H.L. (2004). Aberrant Cellular Behavior of Mutant TorsinA Implicates Nuclear Envelope Dysfunction in DYT1 Dystonia. J. Neurosci. 24, 2593 - 2601.
# 4. Goodchild, R.E., and Dauer, W.T. (2004). Mislocalization to the nuclear envelope: an effect of the dystonia-causing torsinA mutation. Proc. Natl. Acad. Sci. U. S. A. 101, 847 - 852.
# 5. Kock, N., Allchorne, A.J., Sena-Esteves, M., Woolf, C.J., and Breakefield, X.O. (2006). RNAi blocks DYT1 mutant torsinA inclusions in neurons. Neurosci. Lett. 395, 201 - 205.
# 6. Hewett, J.W., Nery, F.C., Niland, B., Ge, P., Tan, P., Hadwiger, P., Tannous, B.A., Sah, D.W.Y., and Breakefield, X.O. (2008). siRNA knock-down of mutant torsinA restores processing through secretory pathway in DYT1 dystonia cells. Hum. Mol. Genet. 17, 1436 - 1445.
# 7. Calakos, N., Patel, V.D., Gottron, M., Wang, G., Tran-Viet, K.N., Brewington, D., Beyer, J.L., Steffens, D.C., Krishnan, R.R., and Zuchner, S. (2010). Functional evidence implicating a novel TOR1A mutation in idiopathic, late-onset focal dystonia. J. Med. Genet. 47, 646 - 650.
# 8. Rittiner* JE, Caffall* ZF, Hernandez-Martinez R, Sanderson SM, Pearson JL, Tsukayama KK, Liu AY, Xiao C, Tracy S, Shipman MK, Hickey P, Johnson J, Scott B, Stacy M, Saunders-Pullman R, Bressman S, Simonyan K, Sharma N, Ozelius LJ, Cirulli ET, Calakos N. Functional Genomic Analyses of Mendelian and Sporadic Disease Identify Impaired eIF2alpha Signaling as a Generalizable Mechanism for Dystonia. Neuron. 2016 Dec 21;92(6):1238-1251. doi: 10.1016/j.neuron.2016.11.012. Epub 2016 Dec 8. PMID: 27939583; PMCID: PMC5320521.
# High-content, High-throughput Drug Screening Assay
# The TorsinA mislocalization assay was modified from the previously published assay to accommodate compound testing in 1536 well format.1 Briefly, Flp-In T-REx 293 cells from Invitrogen in which a single copy of a cDNA is recombined into a specific genomic locus was used to create tetracycline-inducible expression of cDNA encoding either EGFP-hTOR1A (WT) or EGFP-delE hTOR1A (DYT1). […]
# [3] = target: Cytochrome P450 2C9 (Homo sapiens) (UniProt P11712); experiment: Cytochrome P450 family 2 subfamily C member 9 (CYP2C9) small molecule antagonists: luciferase biochemical (cell-free) qHTS assay (AID 1645842; active = well fitted curve in the direction sought with a large enough effect in the repeat runs; an effect the other way counts as inactive or inconclusive; also: nearly all actives have a fitted effect of over 55% in size; also: potency is read from the fitted curve at half-maximal effect)
# In short: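 Luminescence, after 20 min with luciferin detection reagent, reflected CYP2C9 turnover during a 1 h NADPH-driven reaction at 37C. Enzyme-substrate mix contained 0.4% bovine serum albumin and was preincubated with compound 10 min at room temperature.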
# [4] = Primary qHTS for inhibitors of nuclear receptor binding SET domain protein 2 (NSD2) in an isogenic RCH-ACV NSD2 p.E1099K mutant (9B) (AID 1645876); also: nearly all actives have a fitted effect of over 70% in size; also: potency is read from the fitted curve at half-maximal effect
# [5] = Primary qHTS for inhibitors of nuclear receptor binding SET domain protein 2 (NSD2) in an RCH-ACV wild type WT cells (2C) (AID 1645877); also: nearly all actives have a fitted effect of over 70% in size; also: potency is read from the fitted curve at half-maximal effect
# [6] = target: Cytochrome P450 2D6 (Homo sapiens) (UniProt P10635); experiment: Cytochrome P450 family 2 subfamily D member 6 (CYP2D6) small molecule antagonists: luciferase biochemical (cell-free) qHTS assay (AID 1645840; active = well fitted curve in the direction sought with a large enough effect in the repeat runs; an effect the other way counts as inactive or inconclusive; also: nearly all actives have a fitted effect of over 55% in size; also: potency is read from the fitted curve at half-maximal effect)
# In short: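 P450-Glo luminescent screen: recombinant CYP2D6 enzyme–proluciferin substrate mix preincubated with compound 10 min at room temperature, then NADPH regeneration added for 1 h at room temperature. Detection reagent added for 20 min; luciferin light read as relative luminescence units.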
# [7] = target: N-terminal Xaa-Pro-Lys N-methyltransferase 1 (Homo sapiens) (UniProt Q9BV86); experiment: Confirmatory qHTS for Inhibitors of N-terminal methyltransferase 1 (NTMT1): MTaseGlo Assay (AID 1645874);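 also: luminescence from SAH made as NTMT1 methylates SPKRIA peptide using SAM; series mostly up to about 100 µM; nearly all actives have a fitted effect of over 65% in size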
# In short: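 Preincubation of NTMT1 (125 nM) plus SAM (100 uM) with test compounds lasted 15 min; methylation of 1 uM SPKRIA then proceeded 30 min in the dark at room temperature. Luciferase signal reported SAH produced.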
# Cytochrome P450 2C9 (Homo sapiens), sequence (P11712 whole entry, looked up): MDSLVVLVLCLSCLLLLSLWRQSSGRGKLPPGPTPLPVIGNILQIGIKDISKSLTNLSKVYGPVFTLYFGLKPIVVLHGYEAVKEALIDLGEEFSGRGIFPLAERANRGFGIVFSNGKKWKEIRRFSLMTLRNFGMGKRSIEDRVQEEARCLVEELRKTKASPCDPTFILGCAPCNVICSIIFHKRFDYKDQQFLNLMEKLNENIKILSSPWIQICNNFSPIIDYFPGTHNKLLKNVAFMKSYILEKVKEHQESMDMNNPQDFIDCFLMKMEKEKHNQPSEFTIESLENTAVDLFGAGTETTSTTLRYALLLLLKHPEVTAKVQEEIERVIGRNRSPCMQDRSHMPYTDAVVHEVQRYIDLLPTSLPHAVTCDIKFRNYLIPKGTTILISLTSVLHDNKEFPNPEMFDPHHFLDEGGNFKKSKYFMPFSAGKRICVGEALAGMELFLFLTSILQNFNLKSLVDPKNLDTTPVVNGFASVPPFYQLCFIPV
# Cytochrome P450 2D6 (Homo sapiens), sequence (P10635 whole entry, looked up): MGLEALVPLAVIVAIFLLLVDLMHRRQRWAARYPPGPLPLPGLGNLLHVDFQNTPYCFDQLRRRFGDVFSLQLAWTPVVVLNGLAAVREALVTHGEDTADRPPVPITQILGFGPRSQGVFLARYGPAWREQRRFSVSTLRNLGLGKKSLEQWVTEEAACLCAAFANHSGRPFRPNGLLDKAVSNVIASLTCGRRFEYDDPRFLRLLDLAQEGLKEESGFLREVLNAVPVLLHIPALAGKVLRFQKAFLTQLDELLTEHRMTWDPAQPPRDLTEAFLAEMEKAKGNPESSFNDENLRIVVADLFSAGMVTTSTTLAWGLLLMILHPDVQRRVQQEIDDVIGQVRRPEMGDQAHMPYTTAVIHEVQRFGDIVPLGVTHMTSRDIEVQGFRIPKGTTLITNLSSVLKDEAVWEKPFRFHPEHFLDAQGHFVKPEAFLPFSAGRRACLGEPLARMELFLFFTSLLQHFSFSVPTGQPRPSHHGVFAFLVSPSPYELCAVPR
# N-terminal Xaa-Pro-Lys N-methyltransferase 1 (Homo sapiens), sequence (Q9BV86 whole entry, looked up): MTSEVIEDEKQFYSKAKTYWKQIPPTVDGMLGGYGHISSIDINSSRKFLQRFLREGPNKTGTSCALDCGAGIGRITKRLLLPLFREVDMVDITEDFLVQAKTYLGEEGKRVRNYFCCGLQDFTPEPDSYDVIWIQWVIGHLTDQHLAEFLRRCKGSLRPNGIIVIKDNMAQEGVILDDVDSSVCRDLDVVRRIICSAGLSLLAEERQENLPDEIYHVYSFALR
smiles,measurement,setting,value
CC(C)N(CCCNC(=O)Nc1ccc(C(C)(C)C)cc1)C[C@H]1O[C@@H](n2cc(Br)c3c(N)ncnc32)[C@H](O)[C@H]1O,Potency,[1],inactive
CCC=CC[C@H]1C(=O)CC[C@@H]1CC(=O)OC,Potency,[1],inactive
CCNC(=O)[C@H]1O[C@@H](n2cnc3c(N)nc(NCCc4ccc(CCC(=O)O)cc4)nc32)[C@H](O)[C@H]1O,Potency,[1],inactive
COc1c(C)c2c(c(O)c1CC=C(C)CCC(=O)OCCN1CCOCC1)C(=O)OC2,Potency,[1],inactive
CC[C@H]1OC(=O)[C@H](C)[C@@H](O[C@H]2C[C@@](C)(OC)[C@@H](O)[C@H](C)O2)[C@H](C)[C@@H](O[C@@H]2O[C@H](C)C[C@H](N(C)C)[C@H]2O)[C@](C)(O)C[C@H](C)C(=NOCOCCOC)[C@H](C)[C@@H](O)[C@]1(C)O,Potency,[1],inactive
Cn1c(=O)c(Oc2ccc(F)cc2F)cc2cnc(NC3CCOCC3)nc21,Potency,[1],inactive
CC1(C)[C@H]2CC[C@]3(C)[C@@H](C(=O)C=C4[C@@H]5C[C@@](C)(C(=O)O)CC[C@]5(C)CC[C@]43C)[C@@]2(C)CC[C@@H]1O,Potency,[1],inactive
CN1CCN(c2ncc(-c3cc(Cl)cc(Cl)c3Cl)c(N)n2)CC1,Potency,[1],inactive
COc1cc(Cl)cn2c(-c3cccc(NC4CNC4)n3)cnc12,Potency,[1],inactive
O=C(Nc1cccc2c(=O)cc(-c3nn[nH]n3)oc12)c1ccc(OCCCCc2ccccc2)cc1,Potency,[1],inactive
same,outcome,[2],inactive
same,Potency,[3],7.76 µM (active)
same,Potency,[4],inactive
same,Potency,[5],inactive
CC(C)CNc1ccnc(NCc2csc(-c3ccccc3)n2)n1,Potency,[1],inactive
same,Potency,[6],1.2 µM (active)
same,Potency,[3],10.7 µM (active)
same,Potency,[4],5.9 µM (active)
same,Potency,[5],8.33 µM (active)
C[C@@H](NC(=O)c1ncnc(N)c1Cl)c1ncc(C(=O)Nc2cc(C(F)(F)F)c(Cl)cn2)s1,Potency,[1],inactive
Cc1cc(-c2ncc(CC(=O)Nc3ccc(-c4cnccn4)cn3)cc2C)ccn1,Potency,[1],inactive
same,Potency,[6],inactive
same,Potency,[3],inactive
same,Potency,[7],inactive
Nc1ccc(-c2ccc3ncc4ccc(=O)n(-c5cccc(C(F)(F)F)c5)c4c3c2)cn1,Potency,[1],inactive
same,Potency,[6],23.9 µM (active)
same,Potency,[3],2.13 µM (active)
same,Potency,[4],14.8 nM (active) and 23.1 nM (active)
same,Potency,[5],20.9 nM (active) and 18.4 nM (active)
CNc1nc(-c2ccc3c(N)n[nH]c3c2)cc(N2C[C@@H](C(=O)NC3CCCCC3)CC[C@@H]2C)n1,Potency,[1],inactive
